# From PubChem BioAssay
# The source made the active and inactive calls.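 The calls were made as follows, unless noted: active = normalized viability below 100% at a tested concentration; inactive = the rest.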
# Tests used:
# [1] = viability loss with induced miR-34 in A549 – imaging, A549 dox-inducible miR-34, nuclei and caspase counts, primary screen (AID 1347080;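 active = compounds whose cell count with miR-34 switched on is under 0.7 times the count with it off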); settings: A549 miR-34 inducible, Hoechst nuclei count, 48 h
# [2] = MELAS cybrid and Rieske KO viability enhancers – cell-based, MELAS cybrids, Rieske KO mouse fibroblasts, CellTiter-Glo, primary screen (AID 1508586;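 active = mean z-score across replicates of 1.96 or higher in either the MELAS or the Rieske mutant cell line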;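 also: z relative to plate mean and SD of compound and empty wells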); settings: low glucose
# [3] = drug combination growth inhibition, ovarian cancer – cell-based, oncology-focused library, rucaparib conditional, profiling panel (AID 1508598); settings: patient-derived ovarian cancer cells, CellTiter-Glo viability, 144 h, stronger effect = lower value
# [4] = stronger effect = lower value, cell number ratio, induced over uninduced
# [5] = measured here: relative caspase fold change +Dox/-Dox
# [6] = measured here: total cells with miR-34 induction, stronger effect = lower value
# [7] = measured here: total cells without miR-34 induction
# [8] = MELAS cybrid survival, CellTiter-Glo 48 h, stronger effect = higher value
# [9] = Rieske KO mouse fibroblast survival, CellTiter-Glo 72 h
# [10] = at 0.000305 µM, OCI-C5x cells, with rucaparib 10 µM, 100% = cells with rucaparib alone
# [11] = at 0.000305 µM, OCI-C5x cells, without rucaparib
# [12] = at 0.000305 µM, OCI-P5x cells, with rucaparib 20 µM, 100% = cells with rucaparib alone
# [13] = at 0.000305 µM, OCI-P5x cells, without rucaparib
# [14] = at 0.00122 µM, OCI-C5x cells, with rucaparib 10 µM, 100% = cells with rucaparib alone
# [15] = at 0.00122 µM, OCI-C5x cells, without rucaparib
# [16] = at 0.00122 µM, OCI-P5x cells, with rucaparib 20 µM, 100% = cells with rucaparib alone
# [17] = at 0.00122 µM, OCI-P5x cells, without rucaparib
# [18] = at 0.00488 µM, OCI-C5x cells, with rucaparib 10 µM, 100% = cells with rucaparib alone
# [19] = at 0.00488 µM, OCI-C5x cells, without rucaparib
# [20] = at 0.00488 µM, OCI-P5x cells, with rucaparib 20 µM, 100% = cells with rucaparib alone
# [21] = at 0.00488 µM, OCI-P5x cells, without rucaparib
# [22] = at 0.0195 µM, OCI-C5x cells, with rucaparib 10 µM, 100% = cells with rucaparib alone
# [23] = at 0.0195 µM, OCI-C5x cells, without rucaparib
# [24] = at 0.0195 µM, OCI-P5x cells, with rucaparib 20 µM, 100% = cells with rucaparib alone
# [25] = at 0.0195 µM, OCI-P5x cells, without rucaparib
# [26] = at 0.0781 µM, OCI-C5x cells, with rucaparib 10 µM, 100% = cells with rucaparib alone
# [27] = at 0.0781 µM, OCI-C5x cells, without rucaparib
# [28] = at 0.0781 µM, OCI-P5x cells, with rucaparib 20 µM, 100% = cells with rucaparib alone
# [29] = at 0.0781 µM, OCI-P5x cells, without rucaparib
# [30] = at 0.313 µM, OCI-C5x cells, with rucaparib 10 µM, 100% = cells with rucaparib alone
# [31] = at 0.313 µM, OCI-C5x cells, without rucaparib
# [32] = at 0.313 µM, OCI-P5x cells, with rucaparib 20 µM, 100% = cells with rucaparib alone
# [33] = at 0.313 µM, OCI-P5x cells, without rucaparib
# [34] = at 1.25 µM, OCI-C5x cells, with rucaparib 10 µM, 100% = cells with rucaparib alone
# [35] = at 1.25 µM, OCI-C5x cells, without rucaparib
# [36] = at 1.25 µM, OCI-P5x cells, with rucaparib 20 µM, 100% = cells with rucaparib alone
# [37] = at 1.25 µM, OCI-P5x cells, without rucaparib
# [38] = at 5 µM, OCI-C5x cells, with rucaparib 10 µM, 100% = cells with rucaparib alone
# [39] = at 5 µM, OCI-C5x cells, without rucaparib
# [40] = at 5 µM, OCI-P5x cells, with rucaparib 20 µM, 100% = cells with rucaparib alone
# [41] = at 5 µM, OCI-P5x cells, without rucaparib
structure (smiles),measurement,setting,value
O=C(C=Cc1ccc(O)c(O)c1)c1ccc(O)cc1O,fold change,[1]; [4],0.953 (inactive)
same,fold change,[1]; [5],0.45
same,cell count,[1]; [6],8780
same,cell count,[1]; [7],9210
same,z-score,[2]; [8],-0.304 (inactive)
same,z-score,[2]; [9],-0.063
O=C1c2c(O)cc(O)cc2OC(c2cc(O)c(O)c(O)c2)C1O (stereo unspecified),fold change,[1]; [4],0.92 (inactive)
same,fold change,[1]; [5],0.77
same,cell count,[1]; [6],9760
same,cell count,[1]; [7],10600
same,z-score,[2]; [8],-0.325 (inactive)
same,z-score,[2]; [9],0.635
CCCN(CCc1cccs1)C1CCc2c(O)cccc2C1 (stereo unspecified),fold change,[1]; [4],0.911 (inactive)
same,fold change,[1]; [5],0.584
same,cell count,[1]; [6],8660
same,cell count,[1]; [7],9500
same,z-score,[2]; [8],-0.281 (inactive)
same,z-score,[2]; [9],-0.2
Oc1ccc(OC2CCCCO2)cc1 (stereo unspecified),fold change,[1]; [4],0.945 (inactive)
same,fold change,[1]; [5],0.827
same,cell count,[1]; [6],7580
same,cell count,[1]; [7],8020
same,z-score,[2]; [8],-0.229 (inactive)
same,z-score,[2]; [9],-0.263
COc1ccccc1-c1cc(Nc2cccc(CS(N)(=O)=O)c2)ncn1,fold change,[1]; [4],0.955 (inactive)
same,fold change,[1]; [5],0.462
same,cell count,[1]; [6],3900
same,cell count,[1]; [7],4080
same,z-score,[2]; [8],-0.3 (inactive)
same,z-score,[2]; [9],-1.46
same,viability,[3]; [10],125% (inactive)
same,viability,[3]; [11],105% (inactive)
same,viability,[3]; [12],92.8% (active)
same,viability,[3]; [13],91.1% (active)
same,viability,[3]; [14],122% (inactive)
same,viability,[3]; [15],98.9% (active)
same,viability,[3]; [16],96.8% (active)
same,viability,[3]; [17],90.1% (active)
same,viability,[3]; [18],127% (inactive)
same,viability,[3]; [19],107% (inactive)
same,viability,[3]; [20],103% (inactive)
same,viability,[3]; [21],95.2% (active)
same,viability,[3]; [22],126% (inactive)
same,viability,[3]; [23],117% (inactive)
same,viability,[3]; [24],103% (inactive)
same,viability,[3]; [25],97.6% (active)
same,viability,[3]; [26],126% (inactive)
same,viability,[3]; [27],115% (inactive)
same,viability,[3]; [28],100% (inactive)
same,viability,[3]; [29],102% (inactive)
same,viability,[3]; [30],111% (inactive)
same,viability,[3]; [31],102% (inactive)
same,viability,[3]; [32],93.6% (active)
same,viability,[3]; [33],99.6% (active)
same,viability,[3]; [34],125% (inactive)
same,viability,[3]; [35],110% (inactive)
same,viability,[3]; [36],91.1% (active)
same,viability,[3]; [37],94.8% (active)
same,viability,[3]; [38],105% (inactive)
same,viability,[3]; [39],99.7% (active)
same,viability,[3]; [40],64.2% (active)
same,viability,[3]; [41],74.8% (active)
CN(C)CCOc1ccc(-c2nc(-c3ccc4c(c3)CCC4=NO)c(-c3ccncc3)[nH]2)cc1,fold change,[1]; [4],0.921 (inactive)
same,fold change,[1]; [5],1.04
same,cell count,[1]; [6],6630
same,cell count,[1]; [7],7200
same,z-score,[2]; [8],-0.178 (inactive)
same,z-score,[2]; [9],0.963
same,viability,[3]; [10],124% (inactive)
same,viability,[3]; [11],144% (inactive)
same,viability,[3]; [12],72.5% (active)
same,viability,[3]; [13],88.8% (active)
same,viability,[3]; [14],121% (inactive)
same,viability,[3]; [15],132% (inactive)
same,viability,[3]; [16],70.7% (active)
same,viability,[3]; [17],68.7% (active)
same,viability,[3]; [18],121% (inactive)
same,viability,[3]; [19],153% (inactive)
same,viability,[3]; [20],70.2% (active)
same,viability,[3]; [21],74.7% (active)
same,viability,[3]; [22],109% (inactive)
same,viability,[3]; [23],138% (inactive)
same,viability,[3]; [24],69.4% (active)
same,viability,[3]; [25],73.6% (active)
same,viability,[3]; [26],125% (inactive)
same,viability,[3]; [27],133% (inactive)
same,viability,[3]; [28],83.1% (active)
same,viability,[3]; [29],111% (inactive)
same,viability,[3]; [30],119% (inactive)
same,viability,[3]; [31],140% (inactive)
same,viability,[3]; [32],85.3% (active)
same,viability,[3]; [33],114% (inactive)
same,viability,[3]; [34],120% (inactive)
same,viability,[3]; [35],153% (inactive)
same,viability,[3]; [36],78.5% (active)
same,viability,[3]; [37],108% (inactive)
same,viability,[3]; [38],136% (inactive)
same,viability,[3]; [39],187% (inactive)
same,viability,[3]; [40],1.04% (active)
same,viability,[3]; [41],102% (inactive)
C[C@@H]1C(=O)O[C@H]2CC34[C@H]5C[C@@H](C(C)(C)C)C36C(OC(=O)[C@H]6O)O[C@@]4(C(=O)O5)[C@]21O (stereo partly specified),fold change,[1]; [4],0.955 (inactive)
same,fold change,[1]; [5],1.23
same,cell count,[1]; [6],7970
same,cell count,[1]; [7],8340
same,z-score,[2]; [8],-0.0435 (inactive)
same,z-score,[2]; [9],0.0455
CN(C)CCSSCCNC(=O)C1CCN(C(=O)CSc2ccc(Cl)cc2)CC1,fold change,[1]; [4],0.922 (inactive)
same,fold change,[1]; [5],0.314
same,cell count,[1]; [6],7870
same,cell count,[1]; [7],8530
same,z-score,[2]; [8],-0.0132 (inactive)
same,z-score,[2]; [9],1
same,viability,[3]; [10],118% (inactive)
same,viability,[3]; [11],110% (inactive)
same,viability,[3]; [12],103% (inactive)
same,viability,[3]; [13],95.4% (active)
same,viability,[3]; [14],117% (inactive)
same,viability,[3]; [15],112% (inactive)
same,viability,[3]; [16],102% (inactive)
same,viability,[3]; [17],101% (inactive)
same,viability,[3]; [18],126% (inactive)
same,viability,[3]; [19],112% (inactive)
same,viability,[3]; [20],109% (inactive)
same,viability,[3]; [21],103% (inactive)
same,viability,[3]; [22],122% (inactive)
same,viability,[3]; [23],105% (inactive)
same,viability,[3]; [24],106% (inactive)
same,viability,[3]; [25],100% (active)
same,viability,[3]; [26],129% (inactive)
same,viability,[3]; [27],112% (inactive)
same,viability,[3]; [28],103% (inactive)
same,viability,[3]; [29],95.1% (active)
same,viability,[3]; [30],124% (inactive)
same,viability,[3]; [31],91.9% (active)
same,viability,[3]; [32],98.4% (active)
same,viability,[3]; [33],89.4% (active)
